Bioassay records from PubChem BioAssay.
aSyn 5UTR act: Activators via SNCA 5'UTR binding, MLPCN; alpha-synuclein 5'UTR reporter, activators screen; activity score, % (tested at 7.5 µM), hits read low; 300,000 compounds, 7.1% hits; AID 1814, 2009; in the data active = activity score below about -60%
Numbers stand for hits. Not all results are given here.

Screening CCOc1ccc(-c2c(=O)n(OCc3nc4ccccc4[nH]3)c3ccccc3[n+]2[O-])cc1 returned aSyn 5UTR act -111.9.
`CCOc1ccc2nc(N3CCCC(C(=O)NC4CCCC4)C3)sc2c1` (stereo unspecified) gave aSyn 5UTR act -70.
Screening O=C(NC1CCCCC1)c1cc(-c2cccs2)on1 returned aSyn 5UTR act -161.
Cc1ccc(-c2cc(C(=O)NC3CCCC3)no2)cc1 was read as aSyn 5UTR act -141.
For Cc1csc(NC(=O)Nc2ccc(Cl)cc2)n1 the results were aSyn 5UTR act -115.
Cc1ccccc1OCC(=O)Nc1cccc(C(=O)O)c1 was read as aSyn 5UTR act inactive.
Cn1c(CSc2nc3ccccc3s2)nc2ccccc21 was read as aSyn 5UTR act -140.
CCn1c(O)c(/C=C2\C=NN=C2c2ccccc2)sc1=S was read as aSyn 5UTR act inactive.
CCOc1cc(/C=N/Nc2cc(C)nc(-n3nc(C)cc3C)n2)ccc1O was read as aSyn 5UTR act inactive.
Cc1ccc(NC(=O)CCC(=O)c2cccs2)c(O)c1 was read as aSyn 5UTR act -80.
`O=C(NC1CCCC1)c1cc2cc(Br)ccc2o1` gave aSyn 5UTR act -138.8.
`CC(=O)NCCc1nc2cc(NC(=O)COc3cccc(C)c3)ccc2n1C` gave aSyn 5UTR act -62.
`Cc1cc(C)nc(NC(=O)c2cc(-c3ccc(C)s3)nc3ccccc23)c1` gave aSyn 5UTR act -62.
`CCc1c(C(=O)Nc2nnc(C3CC3)s2)csc1C` gave aSyn 5UTR act -119.
`CCOc1ccc2nc(NC(=O)Cc3cccs3)sc2c1` gave aSyn 5UTR act -136.9.
Screening CCOC(=O)c1cn2nc(Oc3ccc(C)cc3)ccc2n1 returned aSyn 5UTR act -75.
N/C(=N\OC(=O)CC1CCCCC1)c1ccccn1 was read as aSyn 5UTR act -90.
For Cc1ccc(OCCCN2CCOCC2)c([N+](=O)[O-])c1 the results were aSyn 5UTR act -82.
Screening Cc1cnc(NC(=O)c2ccc(OCC3CCCO3)cc2)s1 (stereo unspecified) returned aSyn 5UTR act inactive.
CC1N/C(=C\C(=O)c2ccccc2)N(O)C1(C)C (stereo unspecified) was read as aSyn 5UTR act -124.
For O=C(NC1CCCC1)C(c1ccncc1)N(Cc1ccco1)C(=O)c1ccc(-c2ccccc2)[nH]1 (stereo unspecified) the results were aSyn 5UTR act -67.8.
Screening O=C(Nc1ccccc1N1CCCC1)c1cc2ccccc2o1 returned aSyn 5UTR act -251.5.
Cc1cc(C(=O)COC(=O)c2ccc(Cl)c(S(N)(=O)=O)c2)c(C)n1CC1CCCO1 (stereo unspecified) was read as aSyn 5UTR act -104.0.
Screening CCCCCCSc1ccc(-c2nc3ccccn3c2NCCCC)cc1 returned aSyn 5UTR act -113.
O=Cc1ccc(OCc2ccc3ccccc3c2)cc1 was read as aSyn 5UTR act -132.2.
COc1ccc(Cl)cc1C(=O)Nc1ccc(Br)c(C)n1 was read as aSyn 5UTR act -78.5.
For Cn1nc(C(=O)Nc2nc3ccccc3[nH]2)c2ccccc2c1=O the results were aSyn 5UTR act -144.1.
`Cc1ccc(-c2csc(/C(C#N)=C(\O)CCl)n2)cc1` gave aSyn 5UTR act -96.
`c1ccc2c(c1)Cc1cc(CN3CCOCC3)ccc1-2` gave aSyn 5UTR act -113.
Screening CCOC(=O)c1cnn(-c2ccc(C(F)(F)F)cn2)c1N returned aSyn 5UTR act -277.
For O=C(Cn1cc(SCc2cccc(Cl)c2)c2ccccc21)N1CCOCC1 the results were aSyn 5UTR act -152.6.
For O=C(Nc1ccc(NC(=O)c2cccs2)cc1)c1cccs1 the results were aSyn 5UTR act -140.8.
`Cc1[nH]n(-c2ccccc2)c(=O)c1N=Nc1ccc(F)cc1` gave aSyn 5UTR act -80.6.
Cc1cccc(Nc2nnc(SCC(=O)Nc3ccccc3[N+](=O)[O-])s2)c1C was read as aSyn 5UTR act -90.
`CCc1ccc2c(c1)/C(=C/C(=O)c1cccs1)C(=O)N2` gave aSyn 5UTR act -65.
Screening O=C(Nc1nnc(-c2ccccc2Cl)s1)c1ccccc1F returned aSyn 5UTR act -173.
CN1C2CCC1/C(=C\c1ccccc1F)C(=O)/C2=C/c1ccccc1F was read as aSyn 5UTR act -89.
`O=C(CCc1nnc(Cc2cccc(C(F)(F)F)c2)o1)NCCc1ccccc1F` gave aSyn 5UTR act -70.9.
C/C(=N/NC(=O)c1cc2ccccc2cc1O)c1ccco1 was read as aSyn 5UTR act -64.3.
`COc1cccc(-c2ccc(-c3noc(-c4cccs4)n3)c(OC)n2)c1` gave aSyn 5UTR act -84.9.
Screening CC(=O)Nc1nc2cccc([N+](=O)[O-])c2s1 returned aSyn 5UTR act -68.
Screening CN(c1ccccc1)S(=O)(=O)c1cccc(NC(=O)c2cc3ccccc3oc2=O)c1 returned aSyn 5UTR act -106.
For O=C(Nc1cccc2c1CCCC2)c1cc([N+](=O)[O-])ccc1Cl the results were aSyn 5UTR act -79.4.
